rCAG RNA binder: binders of r(CAG) RNA repeats, primary screen, biochemical, fluorescence; r(CAG) RNA repeat, TO-PRO-1 dye displacement fluorescence; inhibition, % at 3 µM; actives 1.3% (n = 370,000); AID 651821, 2012;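 active means inhibition above the plate cutoff, the mean of all test compounds on that plate plus 3 SD, cut at about 35% in these data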;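 further: 0% = DMSO alone and 100% = 100 µM mitoxantrone as full dye displacement; higher means more dye released from RNA so lower well fluorescence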
NadD inh: inhibitors of S. aureus NadD, primary screen, biochemical, colorimetric, uHTS | AID 602399, 2012 | inhibition, % at 20 µM | purified NadD enzyme, colorimetric absorbance read-out | actives 0.78% (n = 360,000); in the data active means inhibition above about 26%
FAS-TE inh: FAS thioesterase domain inhibitors, primary screen, biochemical, fluorescence intensity, uHTS; Fatty acid synthase (Homo sapiens), P49327; recombinant FAS-TE, OMFH fluorogenic substrate, fluorescence endpoint; inhibition, % at 15 µM; actives 0.67% (n = 360,000);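 active means compounds whose normalised, plate-corrected inhibition of enzyme fluorescence in the single-dose primary screen is 50% or more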;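 further: 0% = DMSO with enzyme and 100% = substrate without enzyme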
NR3A LBD binder: binders of NR3A ligand-binding domain, primary screen, biophysical, differential scanning fluorimetry, uHTS | Tm shift relative to glycine control, % at 25 µM | Glutamate receptor ionotropic, NMDA 3A (GRIN3A) ligand-binding domain | NR3A LBD differential scanning fluorimetry, Tm shift; 0% = protein alone, 100% = glycine-bound protein | actives 2.5% (n = 340,000);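 active means melting temperature shift of at least 10% of the positive control shift, at one fixed dose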
The depositor's hits bear a star. A selection: hits, their analogues and other compounds. The true share with any hit is near 4.3%.

Results for NC(CSC(c1ccccc1)(c1ccccc1)c1cccc2ccccc12)C(=O)O (centres undefined) ?
NadD inh: 42*; FAS-TE inh: 12; NR3A LBD binder: -20

Results for CCOc1cc(/C=N/NC(=O)c2cc(C3CC3)[nH]n2)ccc1O ?
rCAG RNA binder: 4; NadD inh: -3; FAS-TE inh: -8; NR3A LBD binder: 26*

Results for O=C(N/N=C/c1ccncc1)c1cc(-c2ccc(Br)s2)[nH]n1 ?
rCAG RNA binder: 6; NadD inh: 12; FAS-TE inh: -9; NR3A LBD binder: 17*

What do the screens show for `CCn1c(COc2ccc(C)cc2)nnc1SCC(=O)c1ccc(-c2ccccc2)cc1`?
rCAG RNA binder: 7

Results for Cc1cc([N+](=O)[O-])ccc1-c1ccc(C2Nc3ccccc3C(=O)N2O)o1 (centres undefined) ?
rCAG RNA binder: 20; NadD inh: 23; FAS-TE inh: -68; NR3A LBD binder: 30*

What do the screens show for `CCN(CC)Cc1c(C(=O)N/N=C/c2cccnc2)nnn1-c1nonc1N`?
rCAG RNA binder: -3; NadD inh: 1; FAS-TE inh: -4; NR3A LBD binder: 0

Results for O=C(NCc1ccc2c(c1)OCO2)C1CC(c2ccc(Cl)cc2)=NO1 (centres undefined) ?
rCAG RNA binder: -2; NadD inh: -3; FAS-TE inh: -8; NR3A LBD binder: 3

How did O=C(CCCN1C(=O)/C(=C/c2cccs2)SC1=S)NNC(=O)c1ccccc1O do in these assays?
rCAG RNA binder: 4; NadD inh: 28*; FAS-TE inh: 7; NR3A LBD binder: 12*

What do the screens show for `Cc1ccc(S(=O)(=O)NCC(=O)N2CCN(c3ccccn3)CC2)cc1C`?
rCAG RNA binder: -1

How did CN(C)c1ccc(NC(=S)OC2CCC23CCC(c2ccccc2)CC3)cc1 (centres undefined) do in these assays?
rCAG RNA binder: 5

Results for C[C@H](c1ccccc1)N1C[C@@H](COCc2ccccc2)Oc2cccc(Oc3ccc(C(C)(C)C)cc3)c2S1(=O)=O ?
rCAG RNA binder: 4

Results for C=CCNc1cccc2c1S(=O)(=O)N[C@@H](C)CO2 ?
rCAG RNA binder: 1

How did CC1(C(=O)NS(=O)(=O)c2cccc(F)c2)CCN1C(=O)Cc1ccccc1Cl (centres undefined) do in these assays?
rCAG RNA binder: 7; NadD inh: -11; FAS-TE inh: -6

What do the screens show for `CN(Cc1c(C(=O)N/N=C/c2c(F)cccc2Cl)nnn1-c1nonc1N)c1ccccc1`?
rCAG RNA binder: 4; NadD inh: 25; FAS-TE inh: 28; NR3A LBD binder: 14*

What do the screens show for `Cc1cc(SCC(=O)N/N=C/c2ccc(O)c(O)c2O)c(C)cc1Br`?
rCAG RNA binder: 55*; NadD inh: 13; FAS-TE inh: 16; NR3A LBD binder: 25*

How did COc1ccccc1C1CC(c2c(-c3ccccc3)c3cc(Cl)ccc3[nH]c2=O)=NN1S(C)(=O)=O (centres undefined) do in these assays?
rCAG RNA binder: 9; NadD inh: 4; FAS-TE inh: -5; NR3A LBD binder: 25*

How did COc1ccc(CCN2C(=O)C=CC2=O)cc1OC do in these assays?
rCAG RNA binder: 3; NadD inh: 0; FAS-TE inh: -5; NR3A LBD binder: 20*

What do the screens show for `CC1CCN(CCOc2cccc(Br)c2)CC1`?
rCAG RNA binder: 3; NadD inh: 0; FAS-TE inh: -7; NR3A LBD binder: 11*

Results for COC(=O)C1CN(Cc2ccc(F)cc2)CCS(=O)(=O)N1Cc1ccc(F)cc1 (centres undefined) ?
rCAG RNA binder: 1

How did O=C1C=C(c2ccc3cc[nH]c3c2)C[C@@H](c2ccc3c(c2)OCO3)C1 do in these assays?
NadD inh: 15; FAS-TE inh: 18; NR3A LBD binder: 21*

What do the screens show for `O=C(Nc1ccc(Br)cc1)NC1CCCCCCC1`?
rCAG RNA binder: -1; NadD inh: -4; FAS-TE inh: 20; NR3A LBD binder: 11*

Results for Cc1cc(C)n2nc(C(=O)N/N=C/c3cccc(Cl)c3)nc2n1 ?
rCAG RNA binder: -1; NadD inh: 5; FAS-TE inh: 2; NR3A LBD binder: 12*

What do the screens show for `CC(C)(C)c1ccc(C#C[C@@H]2C=C[C@@H](O)[C@@H](CO)O2)cc1`?
rCAG RNA binder: -1

How did CCOC(=O)c1sc(NC(=O)Nc2ccccc2)cc1C do in these assays?
rCAG RNA binder: 19; NadD inh: -6; FAS-TE inh: 18; NR3A LBD binder: 43*
